Screening data (PubChem BioAssay)
HepG2 tox: qHTS for Inhibitors of TGF-b: Cytotox Counterscreen; HepG2 CAGA-GFP viability, ATP luminescence, 18 h; Potency, µM (titrated, usually from 46.1 µM), without a hit: top-dose activity change, negative = cytotoxicity, usual class: cytotoxic; 0.76% of 410,000 active; AID 588856, 2011; further: potency means the concentration at half of the fitted maximal effect
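HepG2 CAGA-GFP cells (1000/well, DMEM with 1% FBS) received compound, then TGF-beta at 500 pg/mL final, and were incubated 18 hours at 37 degrees C. Viability was read by CellTiter-Glo luminescence. Media-only wells were set as complete cell-killing and DMSO as no toxicity.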
TGFb inhibitor: qHTS for Inhibitors of TGF-b. HepG2 CAGA-GFP TGF-b/SMAD3 reporter, GFP fluorescence, 18 h; TGF-beta stimulated, 500 pg/mL final. Potency, µM (titrated, usually from 46.1 µM), for the others: at the highest dose activity, negative = inhibition, most hits filed as inhibitors. 1.2% of 410,000 active. AID 588855, 2011; further: potency means the concentration at half of the fitted maximal effect; on the % scale 0 is the no-effect control and ±100 the full control effect; nearly all actives have a fitted effect of over 65% in size
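HEPG2 CAGA-GFP cells (1000/well, DMEM with 1% FBS) were pre-incubated 2 h at 37 degrees C, given compound by pin tool, then stimulated with TGF-beta at 500 pg/mL final for 18 h before per-cell GFP fluorescence imaging.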
CtBP-E1A inh: qHTS Assay for Inhibitors of the CtBP/E1A Interaction; 0.49% of 340,000 active; activity change, % (no concentration beside the values); AlphaScreen GST-E1A/His-CtBP binding, 1536-well; active compounds read low; in the data active means activity change below about -65%; inconclusive means mostly about -30% to -63%; further: on the % scale 0 is the no-effect control and ±100 the full control effect
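AlphaScreen with 125 nM GST-E1A and 125 nM His-CtBP (5X stocks) in Tris pH 8.0, 300 mM NaCl, BSA, Tween 20, TCEP. Compounds preincubated 2 h at 37 deg C, then glutathione donor/nickel acceptor beads added for 1 h at 37 deg C in dark.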
S2 tox: Viability Counterscreen for Primary qHTS for Inhibitors of ATXN expression; AID 651635, 2014; Potency, µM (doses to about 56.7 µM), actives largely listed as cytotoxic; S2 cells (HEK-293 line with an ATXN2-luciferase reporter) viability, CellTiter-Fluor protease fluorescence, 24 h; 0.49% of 400,000 active; further: potency means the concentration at half of the fitted maximal effect; nearly all actives have a fitted effect of over 40% in size
Six1-Eya2 blk: qHTS Assay for Inhibitors of the Six1/Eya2 Interaction | AID 651725, 2012 | 0.56% of 360,000 active | activity change, % (no concentration beside the values) | AlphaScreen GST-Six1/His-Eya2 binding, biochemical; active compounds read low | Homeobox protein SIX1 (Homo sapiens) + Protein phosphatase EYA2 (Homo sapiens), …; in the data active means activity change below about -65%; inconclusive means mostly about -30% to -63%; further: on the % scale 0 is the no-effect control and ±100 the full control effect
Target sequence (O00167 whole entry, looked up): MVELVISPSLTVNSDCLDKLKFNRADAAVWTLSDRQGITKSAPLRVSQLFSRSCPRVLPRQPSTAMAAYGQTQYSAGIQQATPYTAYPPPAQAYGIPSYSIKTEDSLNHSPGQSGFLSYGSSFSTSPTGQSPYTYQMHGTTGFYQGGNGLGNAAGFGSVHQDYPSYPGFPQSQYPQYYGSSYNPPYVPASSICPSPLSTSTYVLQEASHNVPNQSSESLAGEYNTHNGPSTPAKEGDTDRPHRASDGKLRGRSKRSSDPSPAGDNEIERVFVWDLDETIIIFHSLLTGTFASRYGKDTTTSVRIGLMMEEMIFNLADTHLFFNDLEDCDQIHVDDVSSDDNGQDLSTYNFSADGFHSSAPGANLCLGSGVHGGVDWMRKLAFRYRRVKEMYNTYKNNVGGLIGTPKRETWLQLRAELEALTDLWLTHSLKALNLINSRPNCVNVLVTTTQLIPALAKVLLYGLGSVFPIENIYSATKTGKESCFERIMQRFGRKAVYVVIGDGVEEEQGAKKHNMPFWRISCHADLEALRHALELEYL
Target sequence (Q15475 whole entry, looked up): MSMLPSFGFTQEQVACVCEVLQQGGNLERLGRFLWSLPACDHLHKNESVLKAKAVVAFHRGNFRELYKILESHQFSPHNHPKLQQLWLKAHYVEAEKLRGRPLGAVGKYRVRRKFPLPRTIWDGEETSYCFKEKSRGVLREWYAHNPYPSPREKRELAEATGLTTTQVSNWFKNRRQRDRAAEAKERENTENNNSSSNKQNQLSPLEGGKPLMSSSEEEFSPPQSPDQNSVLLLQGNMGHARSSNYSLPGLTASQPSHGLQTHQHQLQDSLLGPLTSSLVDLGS
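Compounds are tested against tagged Six1 and Eya2 proteins bridged by glutathione donor and nickel acceptor beads; after a one-hour incubation at 37 °C without light, AlphaScreen emission is recorded.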
ATXN2 expr inh: Primary qHTS for Inhibitors of ATXN expression. HEK-293 ATXN2-luciferase reporter, luminescence, 24 h. Potency, µM (titrated, usually from 57 µM), inactives show at the highest dose activity change, negative = inhibition, usual class: inhibitors. 0.72% of 360,000 active. AID 1745845, 2022; further: potency means the concentration at half of the fitted maximal effect; on the % scale 0 is the no-effect control and ±100 the full control effect; nearly all actives have a fitted effect of over 55% in size
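ATXN2-luciferase reporter cells (luciferase flanked by upstream and downstream ATXN2 gene portions) were treated 24 h at 37 °C with compounds at up to 57 uM. SteadyGlo luminescence gave expression; GF-AFC fluorescence gave viability.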
* = called active by the depositor; i = inactive; ? = inconclusive; . = no result given; ! = not confirmed by another sample. In the library only some 2.8% were active in any assay of this set; here they are far more common. Unless noted, the call rests on the fitted dose curve; in most records, active means well fitted curve in the direction sought with a large enough effect; inconclusive means small, poorly fitted or top-dose-only effect, or another doubt; inactive means no such curve, though single readings can be large; an effect the other way counts as inactive or inconclusive.

SMILES | HepG2 tox | TGFb inhibitor | CtBP-E1A inh | S2 tox | Six1-Eya2 blk | ATXN2 expr inh
CC1(c2ccccc2)OC(C(=O)O)=CC1=O (stereo not drawn) | . | . | . | i | . | 3%
O=C1C2CCCCN2C(=O)N1CCCN1CCN(c2ccc(F)cc2)CC1 (stereo not drawn) | 1% | -1% | -1 | i | -3 | -15%
CC(C)c1c(C(=O)N2CCCCC2c2cccnc2)cnn1-c1nccc(-c2cccs2)n1 (stereo not drawn) | . | . | . | i | . | .
COC(=O)[C@@H]1CCCN1Cc1ccc2c(c1)CN(Cc1ccccc1C)CCO2 | . | . | . | i | . | .
CCn1nc(C)c(CN2CCC3(CCC(CNC(=O)c4ccccc4)O3)CC2)c1C (stereo not drawn) | . | . | . | i | . | .
Cc1cccc(/C=N/N(CCO)C2=NS(=O)(=O)c3ccccc32)c1 | 1% | -11% | -81* | i | ? | -35%
O=C(Nc1ccccc1)c1nn(-c2ccccc2)c(=O)cc1C(F)(F)F | 5% | -19% | -3 | i | -3 | -24%
O=c1[nH]nc(CNc2ccc(O)cc2)c2ccccc12 | 10µM* | ? | ? | i | -25 | -8%
CCC1CCCCN1CCCNC(=O)c1ccc2c(c1)N(Cc1cccc(Cl)c1)C(=O)c1ccccc1S2(=O)=O (stereo not drawn) | -100% | 10µM* | . | . | . | .
CC(C)c1ccc(NC(=O)c2cc(S(=O)(=O)NC3CCCCC3)ccc2F)cc1 | 13µM* | ? | . | ? | . | ?
CN(C)c1ccc(C=O)cc1Cl | 2% | -3% | . | . | . | .
CC1C(=O)N(Cc2cn(Cc3ccco3)nn2)CCS(=O)(=O)N1Cc1ccc(-c2ccccc2Cl)cc1 (stereo not drawn) | -31% | ? | -4 | 11µM* | -7 | -12%
O=C(/C=C/c1ccc(O)c(O)c1)c1ccccc1O | -29% | -26% | 1 | ? | -5 | 85%
CC(C)(C)C1CCc2c(sc(NC(=O)CCC(=O)O)c2C(=O)Nc2ccccc2C(F)(F)F)C1 (stereo not drawn) | 16µM* | ? | . | . | . | .
O=C/C=C/c1c(-c2ccccc2)cc2oc3ccccc3cc1-2 | 16µM* | 11µM* | -4 | ? | 27 | ?
O=c1[nH]c(=O)n([C@H]2CCCO2)cc1F | . | . | . | i | . | 7%
CN(CCO)C(=O)c1cn(C2CCN(Cc3cccc(C(F)(F)F)c3)CC2)nn1 | . | . | . | i | . | .
CCc1cccc(NC(=O)c2cc3c(s2)-c2ccccc2OC3)c1 | -22% | ? | . | i | . | 4%
O=C(C[C@H]1C/C=C\CC[C@H](Cc2ccc(F)cc2)C(=O)O[C@@H](c2ccccc2)CNC1=O)N[C@H](CO)Cc1ccccc1 | -66% | ? | . | ? | 10 | 0%
COC(=O)c1cc2c(n1S(=O)(=O)c1ccc(C)cc1)C(=O)C(=O)c1[nH]cc(C(=O)OCc3ccccc3)c1-2 | 0.71µM* | ? | -20 | 4.7µM* | -1 | 3µM*
CC1CCN(C(=O)c2[nH]cnc2C(=O)N[C@@H](C)C(=O)OCc2ccccc2)CC1 | -35% | 11µM* | 11 | i | -20 | -36%
CC(C)Cc1ccc(C(C)/C=C2/CCC(CN3CCCCC3)C2=O)cc1 (stereo not drawn) | -72% | 16µM* | -1 | . | -1 | ?
COc1cccc(O)c1CN1CCC(C(=O)Nc2ccc(Oc3cccnc3)cc2)CC1 | 0% | 4% | 0 | i | 17 | -21%
COc1ccc(Cn2c(C(=O)O)c(CNCc3cccs3)c3ccc(C)cc32)cc1 | -41% | ? | . | 5µM* | . | ?
CC(=O)c1cccc(NC(=O)COC(=O)c2ccc(S(C)(=O)=O)c([N+](=O)[O-])c2)c1 | -105% | 10µM* | -19 | i | -17 | 18%
SMILES | HepG2 tox | TGFb inhibitor | CtBP-E1A inh | S2 tox | Six1-Eya2 blk | ATXN2 expr inh
O=C1c2ccccc2-c2onc3c(NCCO)cc(NC4CCCCC4)c1c23 | -41% | 11µM* | . | ? | . | ?
CC(C)(C)NC(=S)Nc1ccc(Nc2ccccc2)cc1 | 13µM* | ? | -18 | ? | ? | -14%
CN1CC(=O)NC1=N | . | . | . | i | . | 0%
CCCCCCn1c(=O)n2n(c1=O)[C@@H]1CN(S(=O)(=O)c3ccc(C)cc3)C[C@]1(O)[C@@H](OC(=O)NCC1CCCCC1)C2 | -118% | ? | -2 | . | -2 | ?
CC(O)C1C(=O)N2C(C(=O)O)=C(SC3CNC(C(=O)N(C)C)C3)C(C)C12 (stereo not drawn) | . | . | . | . | . | 7%
O=C(/C=C/c1ccccc1Cl)c1ccc(O)cc1 | -29% | ? | ? | i | -19 | 13%
O=c1[nH]cnc2nn(-c3ccccc3)nc12 | -19% | -5% | -65* | i | ? | 15%
CN(C1=C(NC(=O)c2ccc(Cl)cc2)C(=O)c2ccccc2C1=O)c1ccccc1 | -53% | 13µM* | -88* | ? | -86* | ?
Cc1cc(/C=N/NC(N)=S)c(C)n1-c1ccc(Cl)cc1 | -61% | ? | -18 | ? | -13 | -8%
CC(=O)c1cccc(-c2ccnc3c2CC(C(=O)Nc2ccc(Cl)c(C(F)(F)F)c2)O3)c1 (stereo not drawn) | -23% | 13µM* | -11 | ? | -23 | 0%
O=C1CC(c2ccccc2)Cc2[nH]c(=O)c(C(=O)Nc3ccc(OC(F)(F)F)cc3)cc21 (stereo not drawn) | 6% | -7% | . | 25µM* | . | -3%
O=C(c1cccc(N2CCCC2=O)c1)N1CCC(Oc2cccc(CN3CCN(c4ccccn4)CC3)c2)CC1 | . | . | . | 14µM* | . | .
CN1CCc2c(sc(NC(=O)CSc3ccccc3)c2-c2nc3ccccc3s2)C1 | -46% | 252% | . | . | . | .
COc1ccc(Cl)cc1NC(=S)NCCC(c1ccccc1)c1ccccc1 | -34% | ? | -1 | i | -15 | -19%
c1ccc(CCc2nnc3n2CCN(Cc2ccc4ccccc4n2)CC3)cc1 | . | . | . | i | . | .
CCOc1ccc2nc(N3CCCC(C(=O)NCCc4ccc(OC)cc4OC)C3)sc2c1 (stereo not drawn) | -53% | 18µM* | . | . | . | .
CCCCCn1c(=N)n(CC(O)COc2ccccc2OC)c2ccccc21 (stereo not drawn) | -84% | 11µM* | ? | 28µM* | 0 | 28µM*!
CCCNC(=O)N(C)C[C@@H]1Oc2cc(C#C[C@H](C)O)ccc2S(=O)(=O)N([C@H](C)CO)C[C@H]1C | -11% | -2% | -22 | i | 7 | 6%
CCCCOc1ccc(C(=O)C(CN2CCOCC2)c2ccccc2)cc1 (stereo not drawn) | -105% | ? | -5 | . | -8 | ?
O=C1CC(c2cc(Br)ccc2F)c2cc3c(cc2N1)CCC3 (stereo not drawn) | 4% | -4% | 3 | 4.5µM* | 1 | ?
CCCc1nnc(NC(=O)Cc2coc3c(C)c(C)ccc23)s1 | -42% | 3% | . | i | . | -3%
CC(=O)N(C1CC(C)C(C#N)(C#N)C1(C#N)C#N)N(C)C (stereo not drawn) | -38% | ? | 2 | 30µM* | ? | ?
Cc1onc(-c2ccccc2)c1C(=O)OCCOc1ccc([N+](=O)[O-])cc1[N+](=O)[O-] | -30% | 14µM* | -9 | i | -18 | -34%
